Activity calls are given as the source filed them. The calls were made as follows: active = hit-call score of the fitted dose curve at least 0.9, where 1 is the maximum; inactive = score below 0.9.
Key:
Settings in all cases: mRNA level, 48 h; actives raise or lower the signal
[1] = read-out: CYP2C9 (gene 1559); assay: LTEA_HepaRG_CYP2C9: Life Technologies and Expression Analysis (LTEA) Assay for CYP2C9 using HepaRG (AID 2283484)
Summary of the method: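 Eight-point concentration-response (highest 100 uM, half-log dilutions) in HepaRG cells for 48 h; CYP2C9 expression by qRT-PCR normalized to ACTB, GAPDH, POLR2A. Bidirectional fit, DMSO baseline.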

[2] = read-out: CYP2E1 (gene 1571); assay: LTEA_HepaRG_CYP2E1: Life Technologies and Expression Analysis (LTEA) Assay for CYP2E1 using HepaRG (AID 2283485)
Summary of the method: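 Readout is qRT-PCR of CYP2E1 mRNA, normalized to three housekeeping genes and fitted bidirectionally against 0.5% DMSO. HepaRG cells were dosed 48 h at eight concentrations, highest 100 uM with half-log dilutions.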

[3] = read-out: CYP4A11 (gene 1579); assay: LTEA_HepaRG_CYP4A11: Life Technologies and Expression Analysis (LTEA) Assay for CYP4A11 using HepaRG (AID 2283486)
Summary of the method: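 Readout is CYP4A11 transcript level by qRT-PCR, normalized to three housekeeping genes and fitted bidirectionally against 0.5% DMSO. Human HepaRG cells were treated 48 h, in duplicate, with an 8-point half-log series topping at 100 uM.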

[4] = read-out: Cytochrome P450 3A4 (Homo sapiens) (UniProt P08684); assay: LTEA_HepaRG_CYP3A4: Life Technologies and Expression Analysis (LTEA) Assay for CYP3A4 using HepaRG (AID 2283487)
Summary of the method: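 Differentiated HepaRG cells, plated 48 h, then dosed 48 h in serum-free induction medium with 0.5% DMSO, 8 half-log concentrations up to 100 uM, duplicate. CYP3A4 mRNA by qRT-PCR, normalized to ACTB/GAPDH/POLR2A; bidirectional fit versus DMSO.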

[5] = read-out: DNA damage-inducible transcript 3 (DDIT3), DDIT3 (gene 1649); assay: LTEA_HepaRG_DDIT3: Life Technologies and Expression Analysis (LTEA) Assay for DNA damage-inducible transcript 3 (DDIT3) using HepaRG (AID 2283488)
Summary of the method: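 Cells are human HepaRG liver cells treated for 48 h with eight half-log concentrations up to 100 uM in 0.5% DMSO. Transcript levels come from qRT-PCR normalized to three housekeeping genes, with activity fitted in both directions relative to vehicle.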

[6] = read-out: Pro-epidermal growth factor (Homo sapiens) (UniProt P01133); assay: LTEA_HepaRG_EGF: Life Technologies and Expression Analysis (LTEA) Assay for Epidermal growth factor (EGF) using HepaRG (AID 2283489)
Summary of the method: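 EGF transcript measured by Fluidigm TaqMan qRT-PCR with three housekeeping genes for normalization, 48 h after dosing HepaRG cultures in duplicate (top 100 uM, half-log steps, 0.5% DMSO vehicle). Gain or loss relative to DMSO fitted.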

[7] = read-out: Early growth response protein 1 (EGR1) transcription factor, EGR1 (gene 1958); assay: LTEA_HepaRG_EGR1: Life Technologies and Expression Analysis (LTEA) Assay for Early growth response protein 1 (EGR1) transcription factor using HepaRG (AID 2283490)
Summary of the method: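 EGR1 expression change in human HepaRG after 48 h chemical exposure, assessed by housekeeping-normalized qRT-PCR; concentration-response up to 100 uM, fitted in both directions against DMSO controls.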

[8] = read-out: Ezrin (EZR), EZR (gene 7430); assay: LTEA_HepaRG_EZR: Life Technologies and Expression Analysis (LTEA) Assay for Ezrin (EZR) using HepaRG (AID 2283491)
Summary of the method: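 EZR transcript levels came from Fluidigm qRT-PCR and were normalized to three housekeeping genes after 48 h chemical exposure of HepaRG cells. Dosing used an 8-point half-log series with a 100 uM top concentration in 0.5% DMSO, tested in duplicate; both directions were fitted versus vehicle.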

[9] = read-out: Cytochrome P450 3A7 (Homo sapiens) (UniProt P24462); assay: LTEA_HepaRG_CYP3A7: Life Technologies and Expression Analysis (LTEA) Assay for CYP3A7 using HepaRG (AID 2283492)
Summary of the method: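 CYP3A7 transcript measured by qRT-PCR (ACTB, GAPDH, POLR2A normalization) after 48 h chemical exposure of HepaRG cells in duplicate. Eight half-log concentrations, maximum 100 uM, 0.5% DMSO vehicle; bidirectional curve fitting against DMSO baseline.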

[10] = read-out: CYP3A5 (gene 1577); assay: LTEA_HepaRG_CYP3A5: Life Technologies and Expression Analysis (LTEA) Assay for CYP3A5 using HepaRG (AID 2283493)
Summary of the method: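 Human HepaRG hepatic cells receive 48 h chemical treatment at eight concentrations (half-log steps from 100 uM) in 0.5% DMSO. Expression of CYP3A5 is quantified by Fluidigm qRT-PCR and normalized to three reference genes.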

[11] = read-out: Fatty Acid-Binding Protein 1 (FABP1), FABP1 (gene 2168); assay: LTEA_HepaRG_FABP1: Life Technologies and Expression Analysis (LTEA) Assay for Fatty Acid-Binding Protein 1 (FABP1) using HepaRG (AID 2283494)
Summary of the method: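 Values reflect bidirectional concentration-response fitting of FABP1 mRNA change against 0.5% DMSO controls. Human HepaRG cultures received eight half-log doses (top 100 uM) for 48 h; expression quantified by TaqMan qRT-PCR with housekeeping-gene normalization.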

[12] = read-out: Cytochrome P450 4A22 (Homo sapiens) (UniProt Q5TCH4); assay: LTEA_HepaRG_CYP4A22: Life Technologies and Expression Analysis (LTEA) Assay for Cytochrome P450 4A22 (CYP4A22) using HepaRG (AID 2283495)
Summary of the method: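 Gene expression measured by qRT-PCR against three housekeeping genes (ACTB, GAPDH, POLR2A), with gain or loss fitted relative to 0.5% DMSO vehicle. HepaRG cultures received 48 h chemical treatment, top concentration 100 uM, half-log steps, duplicate wells.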

[13] = read-out: Cytochrome P450 7A1 (Homo sapiens) (UniProt P22680); assay: LTEA_HepaRG_CYP7A1: Life Technologies and Expression Analysis (LTEA) Assay for Cytochrome P450 7A1 (CYP7A1) using HepaRG (AID 2283496)
Summary of the method: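 HepaRG, 48 h exposure, 8-pt half-log series from 100 uM, 0.5% DMSO vehicle, duplicates. Readout: TaqMan qRT-PCR mRNA vs three housekeeping genes; bidirectional curve fit against DMSO baseline.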

[14] = read-out: Glutathione S-Transferase (GSTA2), GSTA2 (gene 2939); assay: LTEA_HepaRG_GSTA2: Life Technologies and Expression Analysis (LTEA) Assay for Glutathione S-Transferase (GSTA2) using HepaRG (AID 2283497)
Summary of the method: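 Oxidative-stress marker GSTA2 is quantified by TaqMan qRT-PCR in HepaRG cultures treated 48 h across an eight-point range to 100 uM. Expression is normalized to endogenous controls and compared with 0.5% DMSO vehicle.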

[15] = read-out: Glutamate-cysteine ligase catalytic (GCLC), GCLC (gene 2729); assay: LTEA_HepaRG_GCLC: Life Technologies and Expression Analysis (LTEA) Assay for Glutamate-cysteine ligase catalytic (GCLC) using HepaRG (AID 2283498)
Summary of the method: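 Oxidative-stress marker GCLC is measured as mRNA change in human HepaRG liver cells after 48 h chemical treatment in 0.5% DMSO, eight concentrations from 100 uM. Activity is fitted bidirectionally against vehicle.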

[16] = read-out: growth arrest and DNA damage 45 (GADD45G), GADD45G (gene 10912); assay: LTEA_HepaRG_GADD45G: Life Technologies and Expression Analysis (LTEA) Assay for growth arrest and DNA damage 45 (GADD45G) using HepaRG (AID 2283499)
Summary of the method: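 GADD45G transcript level by qRT-PCR (housekeeping-normalized: ACTB, GAPDH, POLR2A) after 48 h chemical treatment of a single HepaRG lot in serum-free induction medium; eight-point half-log series up to 100 uM in 0.5% DMSO, duplicates, up- or down-regulation scored.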

[17] = read-out: Glutamate-cysteine ligase regulatory (GCLM), GCLM (gene 2730); assay: LTEA_HepaRG_GCLM: Life Technologies and Expression Analysis (LTEA) Assay for Glutamate-cysteine ligase regulatory (GCLM) using HepaRG (AID 2283500)
Summary of the method: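 Endpoint is GCLM transcript level by qRT-PCR, normalized to three housekeeping genes, after 48 h chemical exposure of human HepaRG cells (0.5% DMSO vehicle, top 100 uM, half-log dilutions). Fitting was bidirectional relative to DMSO.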

[18] = read-out: Glutathione S-transferase M3 (GSTM3), GSTM3 (gene 2947); assay: LTEA_HepaRG_GSTM3: Life Technologies and Expression Analysis (LTEA) Assay for Glutathione S-transferase M3 (GSTM3) using HepaRG (AID 2283501)
Summary of the method: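 GSTM3 transcript levels came from Fluidigm TaqMan qRT-PCR normalized to three housekeeping genes, fitted in both directions against DMSO. HepaRG cultures received chemicals for 48 h in serum-free induction medium (0.5% DMSO), 8 half-log concentrations up to 100 uM, duplicate.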

[19] = read-out: Heat shock 70 kDa protein 1 (HSPA1A), gene 3303; assay: LTEA_HepaRG_HSPA1A: Life Technologies and Expression Analysis (LTEA) Assay for Heat shock 70 kDa protein 1 (HSPA1A) using HepaRG (AID 2283502)
Summary of the method: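 Cells were plated and cultured for 48 h, then switched to serum-free induction medium. Chemicals were added at eight half-log concentrations up to 100 uM for 48 h. RNA was then isolated and HSPA1A measured by qRT-PCR with bidirectional curve fitting against DMSO.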

[20] = read-out: Hypoxia-inducible factor 1-alpha (Homo sapiens) (UniProt Q16665); assay: LTEA_HepaRG_HIF1A: Life Technologies and Expression Analysis (LTEA) Assay for Hypoxia-inducible factor 1 (HIF1A) Trancription factor using HepaRG (AID 2283503)
Summary of the method: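 HIF1A transcript level read by qRT-PCR (ACTB, GAPDH, POLR2A normalization) after 48 h chemical exposure of HepaRG cultures. Eight half-log concentrations, top 100 uM, 0.5% DMSO vehicle, duplicates; bidirectional curve fit against DMSO baseline.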

Measured: AC50

Sequence of Hypoxia-inducible factor 1-alpha (Homo sapiens) (Q16665 whole entry, looked up): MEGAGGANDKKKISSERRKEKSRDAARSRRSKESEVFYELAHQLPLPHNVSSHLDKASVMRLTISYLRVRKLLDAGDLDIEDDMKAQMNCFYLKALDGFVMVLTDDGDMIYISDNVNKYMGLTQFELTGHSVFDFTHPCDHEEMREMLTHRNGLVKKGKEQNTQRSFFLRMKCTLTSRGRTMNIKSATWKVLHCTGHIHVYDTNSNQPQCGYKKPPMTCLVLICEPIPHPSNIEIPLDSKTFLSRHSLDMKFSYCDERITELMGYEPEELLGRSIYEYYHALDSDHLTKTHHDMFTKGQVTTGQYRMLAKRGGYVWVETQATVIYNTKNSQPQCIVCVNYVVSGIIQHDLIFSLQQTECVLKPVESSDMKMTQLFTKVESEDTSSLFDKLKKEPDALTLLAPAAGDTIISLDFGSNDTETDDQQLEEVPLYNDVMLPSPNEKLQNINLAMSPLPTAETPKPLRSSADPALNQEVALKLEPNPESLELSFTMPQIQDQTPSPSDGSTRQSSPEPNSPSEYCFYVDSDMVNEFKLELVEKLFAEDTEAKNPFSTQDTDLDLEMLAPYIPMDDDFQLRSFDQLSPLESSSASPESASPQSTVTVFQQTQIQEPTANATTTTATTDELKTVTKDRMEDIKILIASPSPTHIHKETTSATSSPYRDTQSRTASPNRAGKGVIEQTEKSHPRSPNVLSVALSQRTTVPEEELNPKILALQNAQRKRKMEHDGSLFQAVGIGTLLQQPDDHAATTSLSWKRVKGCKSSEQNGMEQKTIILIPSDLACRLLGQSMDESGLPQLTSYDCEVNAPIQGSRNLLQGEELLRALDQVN
Sequence of Cytochrome P450 3A7 (Homo sapiens) (P24462 whole entry, looked up): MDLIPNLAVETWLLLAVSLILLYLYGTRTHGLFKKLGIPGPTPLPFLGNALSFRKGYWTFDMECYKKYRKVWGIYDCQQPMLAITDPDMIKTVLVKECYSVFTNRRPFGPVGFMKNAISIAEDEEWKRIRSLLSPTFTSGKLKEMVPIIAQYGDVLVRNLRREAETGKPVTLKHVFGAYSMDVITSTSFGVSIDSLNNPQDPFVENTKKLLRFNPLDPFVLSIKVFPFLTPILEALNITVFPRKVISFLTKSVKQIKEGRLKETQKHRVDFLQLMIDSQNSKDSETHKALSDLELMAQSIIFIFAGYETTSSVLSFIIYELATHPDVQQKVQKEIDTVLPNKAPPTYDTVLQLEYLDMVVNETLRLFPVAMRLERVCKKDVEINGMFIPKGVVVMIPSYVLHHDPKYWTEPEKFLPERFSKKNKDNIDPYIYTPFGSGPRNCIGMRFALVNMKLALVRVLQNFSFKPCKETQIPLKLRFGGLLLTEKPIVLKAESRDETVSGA
Sequence of Cytochrome P450 3A4 (Homo sapiens) (P08684 whole entry, looked up): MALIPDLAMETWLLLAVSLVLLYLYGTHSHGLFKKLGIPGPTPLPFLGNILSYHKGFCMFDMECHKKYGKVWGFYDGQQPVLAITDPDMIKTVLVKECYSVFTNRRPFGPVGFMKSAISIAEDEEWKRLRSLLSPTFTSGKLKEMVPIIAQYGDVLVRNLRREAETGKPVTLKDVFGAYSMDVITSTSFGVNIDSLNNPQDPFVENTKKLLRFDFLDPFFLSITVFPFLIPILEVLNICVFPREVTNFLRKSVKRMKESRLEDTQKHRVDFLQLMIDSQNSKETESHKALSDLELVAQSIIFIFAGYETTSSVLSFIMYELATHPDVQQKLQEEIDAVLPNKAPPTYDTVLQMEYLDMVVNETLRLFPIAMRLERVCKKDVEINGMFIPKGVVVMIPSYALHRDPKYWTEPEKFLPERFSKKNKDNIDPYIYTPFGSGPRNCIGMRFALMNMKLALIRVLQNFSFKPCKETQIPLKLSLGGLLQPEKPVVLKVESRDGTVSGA

OCC(O)CO
inactive: all assays above

CCOCCOCCO
inactive: all assays above

CCCC[C@H]1CN(CC2CCOCC2)C(=O)OC12CCN(C1(C)CCN(C(=O)c3c(C)ncnc3C)CC1)CC2
not listed: [13]
inactive: all other assays above

NC1CCCCC1
inactive: all assays above

CCc1cc(C2=C(C(=O)O)N(c3ccccc3C(F)(F)F)S(=O)(=O)c3ccccc32)cc2c1OCO2
active: [1] 86.1 µM | [2] 56.8 µM | [3] 39.7 µM | [4] 0.679 µM | [5] 82.1 µM | [7] 9.92 µM | [12] 41 µM | [13] 72.2 µM | [14] 78.8 µM | [17] 68.2 µM
inactive: [6] | [8] | [10] | [11] | [15] | [16] | [18] | [19] | [20]

CC1(C)C(=O)NC(=O)N1CO
not listed: [13]
inactive: all other assays above

CCCCCCC(C=O)=Cc1ccccc1
inactive: all assays above

— PubChem BioAssay (EPA / NIEHS)
